Experimental data: PubChem BioAssay (NCATS)
The list shows a part of the results. Inconclusive results are not listed. Calls of active or inactive are those of the source. Calls follow the shape of the dose curve; as a rule, active = well fitted inhibition curve with a large enough effect; inconclusive = small, poorly fitted or top-dose-only effect; inactive = no such curve, though single readings can be large or run the other way.

Each compound was assayed against RecQ-like DNA helicase BLM (Homo sapiens) (UniProt P54132) (assay: qHTS for Inhibitors of WRN Helicase: BLM Helicase Counterscreen for WRN Inhibitors (AID 720503; also: nearly all actives have a fitted effect of over 60% in size)). Settings: Recombinant BLM helicase DNA unwinding, red fluorescence; series mostly up to 57.1 µM.
Procedure, shortened: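 Steps: compounds added to 1 nM BLM in pH 8.0 Tris buffer with 2 mM MgCl2; 15 min room-temperature incubation; substrates added (100 nM DNA, 2 mM ATP final); discontinuous kinetic fluorescence measurement, reads spaced 15 min.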
Potency is read from the fitted curve at half-maximal effect.

Sequence of RecQ-like DNA helicase BLM (Homo sapiens) (P54132 whole entry, looked up): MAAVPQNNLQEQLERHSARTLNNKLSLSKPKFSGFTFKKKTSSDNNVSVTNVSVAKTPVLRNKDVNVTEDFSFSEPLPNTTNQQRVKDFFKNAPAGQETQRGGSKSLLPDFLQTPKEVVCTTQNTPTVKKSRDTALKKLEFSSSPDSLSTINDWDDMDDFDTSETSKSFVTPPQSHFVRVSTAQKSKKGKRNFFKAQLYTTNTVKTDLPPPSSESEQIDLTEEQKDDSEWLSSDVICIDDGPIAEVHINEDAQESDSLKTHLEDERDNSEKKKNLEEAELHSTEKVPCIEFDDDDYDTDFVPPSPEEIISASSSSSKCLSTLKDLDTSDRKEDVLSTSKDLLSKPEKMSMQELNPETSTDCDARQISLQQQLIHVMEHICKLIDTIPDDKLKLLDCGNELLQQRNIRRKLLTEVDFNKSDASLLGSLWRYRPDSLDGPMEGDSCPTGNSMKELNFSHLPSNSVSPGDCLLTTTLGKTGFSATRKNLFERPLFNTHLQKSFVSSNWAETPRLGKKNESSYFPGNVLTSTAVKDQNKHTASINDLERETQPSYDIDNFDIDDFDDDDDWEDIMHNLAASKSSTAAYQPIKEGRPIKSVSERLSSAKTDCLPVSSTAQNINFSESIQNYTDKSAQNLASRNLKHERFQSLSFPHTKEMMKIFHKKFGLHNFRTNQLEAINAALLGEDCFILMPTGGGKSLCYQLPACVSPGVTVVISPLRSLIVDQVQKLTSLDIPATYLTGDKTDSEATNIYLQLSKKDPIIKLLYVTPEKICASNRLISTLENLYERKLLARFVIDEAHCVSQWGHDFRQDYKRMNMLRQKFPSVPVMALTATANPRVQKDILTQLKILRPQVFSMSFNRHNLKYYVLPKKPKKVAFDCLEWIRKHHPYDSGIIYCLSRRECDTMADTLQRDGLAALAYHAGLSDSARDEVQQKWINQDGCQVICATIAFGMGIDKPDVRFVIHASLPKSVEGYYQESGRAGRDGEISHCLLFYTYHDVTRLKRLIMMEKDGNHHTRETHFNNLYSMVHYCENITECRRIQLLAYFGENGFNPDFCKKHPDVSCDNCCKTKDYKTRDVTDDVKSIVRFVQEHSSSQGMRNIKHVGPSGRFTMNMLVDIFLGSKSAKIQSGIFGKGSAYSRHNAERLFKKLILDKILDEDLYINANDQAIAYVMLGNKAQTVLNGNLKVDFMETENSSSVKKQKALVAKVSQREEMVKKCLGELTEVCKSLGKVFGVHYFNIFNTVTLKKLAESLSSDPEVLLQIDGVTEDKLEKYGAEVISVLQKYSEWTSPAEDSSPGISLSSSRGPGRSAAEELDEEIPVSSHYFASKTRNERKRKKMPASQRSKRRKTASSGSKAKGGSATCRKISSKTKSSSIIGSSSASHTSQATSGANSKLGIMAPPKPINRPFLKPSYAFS

Row | SMILES | Potency
1 | COc1ccc(Cl)cc1NC(=O)CCS(=O)(=O)c1ccc(Br)cc1 | 4.82 µM (active)
2 | Cc1ccc(-c2nc(SCc3ccc(Br)cc3)n3[nH]c(=O)cc3n2)cc1 | 4.82 µM (active)
3 | CCc1ccc2nc3sc(C(=O)Nc4nnc(CC)s4)c(N)c3cc2c1 | 10.8 µM (active)
4 | COc1cccc2c1C(=O)c1c(O)c3c(c(O)c1C2=O)CC(O)(C(C)=NNC(=O)c1ccc(Cl)c(Cl)c1)CC3OC1CC(N)C(O)C(C)O1 (stereo not given) | 4.29 µM (active)
5 | Cc1c(CC(=O)N2CCN(C(=O)C3COc4ccccc4O3)CC2)c(=O)oc2c(O)c(O)ccc12 (stereo not given) | 1.52 µM (active)
